Test results reported in the supplement of paper PMC10849652.
Targets with a hit are over-represented here; the source holds about 7,900 in all. About 0.6% of all pairs of compound and target were hits. Values without a mark were called inactive.

These targets were tested with CC(=O)c1cnc2ccc(-c3cc(Cl)c(O)c(Cl)c3)nc2c1N[C@H]1CC[C@H](CN(C)C)CC1 (assay: log2 fold change, soluble protein after heating vs DMSO (PISA); higher = thermal stabilisation; K562 cells, 10 uM, 30 min; active = over 0.2 and 3.5 SD of the protein, either way, in both replicates (recomputed)).
Procedure, shortened: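 K562 cells at 2×10^6 cells/mL were given 10 μM compound for 30 min. Aliquots then went through 3 min of heating across 48°C-58°C, were pooled, and were extracted in PBS with 0.5% NP-40 at 4°C, and the supernatant after 21,000xg for 90 min was quantified by TMTpro 16plex LC-MS/MS with channel sums equalised. Thermal stability relative to control samples, from duplicates, is given as log2 fold change.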

Sequence of UniProt Q02750 (Q02750 whole entry, looked up): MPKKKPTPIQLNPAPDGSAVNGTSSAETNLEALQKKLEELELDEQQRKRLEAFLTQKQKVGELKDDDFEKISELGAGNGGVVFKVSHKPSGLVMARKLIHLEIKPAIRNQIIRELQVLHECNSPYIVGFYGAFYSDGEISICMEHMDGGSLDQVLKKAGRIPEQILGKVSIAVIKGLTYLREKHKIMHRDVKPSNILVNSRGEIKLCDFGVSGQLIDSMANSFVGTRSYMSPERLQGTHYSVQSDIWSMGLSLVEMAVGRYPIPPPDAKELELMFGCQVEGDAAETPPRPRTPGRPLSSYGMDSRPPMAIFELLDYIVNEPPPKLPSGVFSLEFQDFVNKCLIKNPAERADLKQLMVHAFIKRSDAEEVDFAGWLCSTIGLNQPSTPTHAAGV
Sequence of UniProt Q4G0J3 (Q4G0J3 whole entry, looked up): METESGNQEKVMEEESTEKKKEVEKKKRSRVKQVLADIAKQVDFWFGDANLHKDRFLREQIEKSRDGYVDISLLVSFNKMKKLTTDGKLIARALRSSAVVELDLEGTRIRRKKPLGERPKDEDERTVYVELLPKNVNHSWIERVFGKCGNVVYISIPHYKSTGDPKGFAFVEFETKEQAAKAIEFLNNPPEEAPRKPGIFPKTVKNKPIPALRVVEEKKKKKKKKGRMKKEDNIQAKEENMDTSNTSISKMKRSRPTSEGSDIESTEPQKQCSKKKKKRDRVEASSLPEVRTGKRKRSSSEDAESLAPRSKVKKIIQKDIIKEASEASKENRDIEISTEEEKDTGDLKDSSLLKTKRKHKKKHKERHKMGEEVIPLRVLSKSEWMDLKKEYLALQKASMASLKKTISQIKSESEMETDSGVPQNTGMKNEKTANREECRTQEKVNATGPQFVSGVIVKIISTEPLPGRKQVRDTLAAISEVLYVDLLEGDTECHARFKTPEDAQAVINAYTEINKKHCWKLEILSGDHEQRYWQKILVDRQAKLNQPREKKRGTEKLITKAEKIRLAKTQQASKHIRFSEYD
Sequence of UniProt Q86X29 (Q86X29 whole entry, looked up): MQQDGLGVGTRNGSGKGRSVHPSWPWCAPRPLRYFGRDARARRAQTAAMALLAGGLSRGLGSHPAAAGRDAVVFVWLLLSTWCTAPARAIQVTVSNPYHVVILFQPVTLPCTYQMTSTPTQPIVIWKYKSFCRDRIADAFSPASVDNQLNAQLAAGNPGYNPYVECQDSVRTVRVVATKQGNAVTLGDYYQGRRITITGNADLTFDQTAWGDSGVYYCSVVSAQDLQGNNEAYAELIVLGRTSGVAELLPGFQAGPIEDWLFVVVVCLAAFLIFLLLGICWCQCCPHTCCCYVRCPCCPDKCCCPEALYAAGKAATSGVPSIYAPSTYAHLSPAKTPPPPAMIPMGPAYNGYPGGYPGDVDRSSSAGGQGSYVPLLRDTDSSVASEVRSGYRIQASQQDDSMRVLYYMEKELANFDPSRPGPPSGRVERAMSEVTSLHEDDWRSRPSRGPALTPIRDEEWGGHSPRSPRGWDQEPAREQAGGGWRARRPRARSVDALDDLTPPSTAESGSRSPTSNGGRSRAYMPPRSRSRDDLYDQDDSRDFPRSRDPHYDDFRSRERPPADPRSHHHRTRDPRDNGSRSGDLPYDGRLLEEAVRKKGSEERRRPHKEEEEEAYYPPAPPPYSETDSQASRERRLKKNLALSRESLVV
Sequence of UniProt Q12906 (Q12906 whole entry, looked up): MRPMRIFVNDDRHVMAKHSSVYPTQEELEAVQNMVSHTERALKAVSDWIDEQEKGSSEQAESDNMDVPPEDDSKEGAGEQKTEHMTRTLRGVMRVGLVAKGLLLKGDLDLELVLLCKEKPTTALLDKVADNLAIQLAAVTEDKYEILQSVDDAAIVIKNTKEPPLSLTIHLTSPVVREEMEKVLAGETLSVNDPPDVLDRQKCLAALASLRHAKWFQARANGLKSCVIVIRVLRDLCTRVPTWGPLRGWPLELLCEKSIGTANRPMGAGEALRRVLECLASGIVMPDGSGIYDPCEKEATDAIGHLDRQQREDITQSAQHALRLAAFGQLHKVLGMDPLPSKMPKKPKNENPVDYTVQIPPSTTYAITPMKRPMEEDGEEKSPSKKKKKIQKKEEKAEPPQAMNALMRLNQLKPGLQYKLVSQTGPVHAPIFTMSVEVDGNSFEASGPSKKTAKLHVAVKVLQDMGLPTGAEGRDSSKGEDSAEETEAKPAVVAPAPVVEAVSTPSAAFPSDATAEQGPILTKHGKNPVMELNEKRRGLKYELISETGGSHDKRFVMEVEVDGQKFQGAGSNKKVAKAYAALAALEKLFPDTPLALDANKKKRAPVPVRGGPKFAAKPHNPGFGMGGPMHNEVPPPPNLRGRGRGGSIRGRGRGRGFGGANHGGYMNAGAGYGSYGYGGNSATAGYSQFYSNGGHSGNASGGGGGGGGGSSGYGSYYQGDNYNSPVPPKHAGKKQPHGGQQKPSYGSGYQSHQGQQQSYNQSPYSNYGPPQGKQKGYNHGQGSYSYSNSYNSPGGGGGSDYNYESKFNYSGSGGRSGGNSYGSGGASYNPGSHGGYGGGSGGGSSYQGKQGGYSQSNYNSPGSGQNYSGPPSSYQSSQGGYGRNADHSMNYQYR
Sequence of UniProt Q14739 (Q14739 whole entry, looked up): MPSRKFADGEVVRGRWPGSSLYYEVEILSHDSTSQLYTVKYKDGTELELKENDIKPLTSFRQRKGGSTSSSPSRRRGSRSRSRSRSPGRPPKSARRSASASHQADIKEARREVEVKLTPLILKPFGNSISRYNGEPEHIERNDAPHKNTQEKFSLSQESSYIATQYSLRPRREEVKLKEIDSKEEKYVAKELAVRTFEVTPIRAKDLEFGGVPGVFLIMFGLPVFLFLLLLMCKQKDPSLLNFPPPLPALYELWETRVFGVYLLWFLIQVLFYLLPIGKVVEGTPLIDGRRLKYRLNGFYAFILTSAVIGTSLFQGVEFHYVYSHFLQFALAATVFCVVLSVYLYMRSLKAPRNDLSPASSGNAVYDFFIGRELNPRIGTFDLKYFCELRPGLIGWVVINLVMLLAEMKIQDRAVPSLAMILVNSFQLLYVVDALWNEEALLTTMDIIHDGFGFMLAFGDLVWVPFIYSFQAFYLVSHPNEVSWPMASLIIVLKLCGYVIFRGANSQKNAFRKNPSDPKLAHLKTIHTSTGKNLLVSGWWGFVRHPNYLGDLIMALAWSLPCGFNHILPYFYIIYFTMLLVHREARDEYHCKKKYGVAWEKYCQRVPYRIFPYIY
Sequence of UniProt Q9BY66 (Q9BY66 whole entry, looked up): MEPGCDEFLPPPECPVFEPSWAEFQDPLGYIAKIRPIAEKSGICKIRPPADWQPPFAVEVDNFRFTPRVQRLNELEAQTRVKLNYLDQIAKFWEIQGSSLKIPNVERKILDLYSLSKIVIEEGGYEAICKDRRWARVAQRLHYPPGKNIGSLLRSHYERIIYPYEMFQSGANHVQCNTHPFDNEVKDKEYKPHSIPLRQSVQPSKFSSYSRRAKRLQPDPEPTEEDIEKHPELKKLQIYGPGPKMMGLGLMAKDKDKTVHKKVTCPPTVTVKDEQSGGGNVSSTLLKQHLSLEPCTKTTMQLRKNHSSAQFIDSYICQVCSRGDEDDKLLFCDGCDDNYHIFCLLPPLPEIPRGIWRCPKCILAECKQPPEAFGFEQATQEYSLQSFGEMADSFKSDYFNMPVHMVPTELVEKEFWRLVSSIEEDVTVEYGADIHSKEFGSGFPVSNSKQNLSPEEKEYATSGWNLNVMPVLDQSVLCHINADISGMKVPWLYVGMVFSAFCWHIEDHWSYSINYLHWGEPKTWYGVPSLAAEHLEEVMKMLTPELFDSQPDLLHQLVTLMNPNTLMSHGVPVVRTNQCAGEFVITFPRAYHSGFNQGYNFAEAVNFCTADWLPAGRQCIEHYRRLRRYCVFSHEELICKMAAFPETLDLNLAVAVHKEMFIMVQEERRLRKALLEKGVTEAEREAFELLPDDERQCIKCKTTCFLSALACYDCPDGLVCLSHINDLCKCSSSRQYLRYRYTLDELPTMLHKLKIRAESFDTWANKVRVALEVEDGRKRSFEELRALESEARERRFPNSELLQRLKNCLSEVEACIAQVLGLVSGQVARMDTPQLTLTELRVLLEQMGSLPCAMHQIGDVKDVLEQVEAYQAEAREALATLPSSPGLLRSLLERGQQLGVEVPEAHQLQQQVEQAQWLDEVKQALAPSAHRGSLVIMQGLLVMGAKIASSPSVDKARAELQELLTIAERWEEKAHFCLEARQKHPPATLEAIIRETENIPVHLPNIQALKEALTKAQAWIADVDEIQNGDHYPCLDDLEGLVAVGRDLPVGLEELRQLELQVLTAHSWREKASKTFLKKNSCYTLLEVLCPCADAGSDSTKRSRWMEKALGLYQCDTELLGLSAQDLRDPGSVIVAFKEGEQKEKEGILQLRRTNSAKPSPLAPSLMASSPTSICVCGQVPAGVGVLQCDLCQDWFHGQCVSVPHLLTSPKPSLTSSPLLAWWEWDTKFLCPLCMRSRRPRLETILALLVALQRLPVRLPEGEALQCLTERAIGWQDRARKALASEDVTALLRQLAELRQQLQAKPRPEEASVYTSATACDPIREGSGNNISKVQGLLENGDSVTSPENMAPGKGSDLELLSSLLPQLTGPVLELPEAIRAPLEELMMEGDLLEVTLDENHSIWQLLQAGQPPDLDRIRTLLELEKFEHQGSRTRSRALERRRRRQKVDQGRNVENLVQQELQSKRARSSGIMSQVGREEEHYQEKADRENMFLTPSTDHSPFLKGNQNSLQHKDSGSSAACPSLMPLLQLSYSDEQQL
Sequence of UniProt Q9GZY8 (Q9GZY8 whole entry, looked up): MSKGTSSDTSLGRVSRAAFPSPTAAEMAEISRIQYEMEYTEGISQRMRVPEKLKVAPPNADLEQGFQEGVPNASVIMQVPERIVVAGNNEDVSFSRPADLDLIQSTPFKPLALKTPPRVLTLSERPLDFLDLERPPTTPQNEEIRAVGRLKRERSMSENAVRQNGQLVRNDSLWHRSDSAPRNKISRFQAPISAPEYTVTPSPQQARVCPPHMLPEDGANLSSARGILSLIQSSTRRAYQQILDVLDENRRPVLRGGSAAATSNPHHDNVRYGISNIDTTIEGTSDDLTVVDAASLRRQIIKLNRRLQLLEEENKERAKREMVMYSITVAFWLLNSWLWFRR

Target	log2 fold change
MAPK9 (UniProt P45984)	0.278 (active)
MGST3 (UniProt O14880)	0.036
INTS7 (UniProt Q9NVH2)	0.029
LARP1 (UniProt Q6PKG0)	-0.059
KDM5D isoform 3 (UniProt Q9BY66)	-0.05
MAP2K1 (UniProt Q02750)	-0.349 (active)
MAP3K20 (UniProt Q9NYL2)	-0.654 (active)
LUC7L3 (UniProt O95232)	-0.409 (active)
LBR (UniProt Q14739)	0.038
L2HGDH (UniProt Q9H9P8)	-0.065
KDM3B (UniProt Q7LBC6)	-0.023
LUC7L2 (UniProt Q9Y383)	-0.646 (active)
MFN2 (UniProt O95140)	-0.055
IPO9 (UniProt Q96P70)	0.113
LSR (UniProt Q86X29)	-0.139
MAP4 (UniProt P27816)	0.012
LARP7 isoform 3 (UniProt Q4G0J3)	0.063
MFF (UniProt Q9GZY8)	-0.228
METTL18 (UniProt O95568)	0.013
ILF3 isoform 7 (UniProt Q12906)	0.172
LAMP2 (UniProt P13473)	-0.083
LRPPRC (UniProt P42704)	-0.439
MAPKAPK3 (UniProt Q16644)	0.332 (active)
